Measured values reported in PubChem BioAssay AID1063 (University of Pittsburgh Molecular Library Screening Center, 2008).
Out of some 200,000 compounds screened, about 18,000 (9%) were called active. Only a selection was taken, and actives are over-represented in it overall. A number with no mark means an inactive call. Cut-off read from the data, not from the text of the source: active = inhibition above about 50%; inactive = the rest.

Assay: Leishmania major promastigote growth inhibition, primary screen (AID 1063);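 note: promastigotes grown with compound for 44 hours at 28 °C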
Conditions: Leishmania major promastigotes, resazurin fluorescence viability; at 10 µM; active compounds read high

Going from `CC(C)c1nc(N2CCOCC2)c(C#N)c2c1COC(C)(C)C2` to `CC1(C)Cc2c(C#N)c(SCc3nc4ccccc4[nH]3)nc(N3CCOCC3)c2CO1`, the inhibition rises from 4.48% to 34.1%.

Compared with `CCN(CC)C(=O)CS(=O)CC(=O)Nc1cc(OCCOC)c(Cl)cc1Cl` (centres undefined), `CCN(CC)C(=O)Oc1ccc(OC(=O)N(CC)CC)cc1` is lower in inhibition: 1.34% for the first, -5.77% for the second.

Going from `Cc1ccnc2nc(C(=O)Nc3nnc(-c4ccccc4)o3)nn12` to `CC(N=Cc1nc(-c2ccccc2)oc1O)c1ccccc1` (centres undefined), the inhibition rises from -14.4% to -1.28%.

First: CCOc1ccc(-n2cnnn2)cc1S(=O)(=O)N1CCC(C)CC1C (centres undefined)
Second: CCOC(=O)C1CCN(S(=O)(=O)c2cc(F)ccc2OC)CC1
The inhibition of the first is lower: -5.29% for the first, 6.21% for the second.

Compared with `COc1cc2[nH]c(=S)n(Cc3ccc(F)cc3)c(=O)c2cc1OC`, `COc1ccc(OC)c(-n2c(=S)[nH]c3cc(C(=O)N4CCCCC4)ccc3c2=O)c1` is lower in inhibition: -5.46% for the first, -7.75% for the second.

First: Cc1cc2cc(CN(Cc3cccs3)Cc3nnnn3CC3CCCO3)c(=O)[nH]c2cc1C (centres undefined)
Second: Cc1cc(C)c2cc(CN(Cc3cccs3)Cc3nnnn3CC3CCCO3)c(=O)[nH]c2c1 (centres undefined)
The inhibition of the first is lower: 21.2% for the first, 48.9% for the second.

Going from `CCC(c1nnnn1C1CCCC1)N(Cc1cccs1)Cc1cc2cccc(C)c2[nH]c1=O` (centres undefined) to `Cc1cccc2cc(CN(Cc3nnnn3Cc3ccccc3)C3CCCC3)c(=O)[nH]c12`, the inhibition rises from 30.1% to 36.7%.

First: C=C(C)CNC(=S)N/N=C/c1ccccc1OCC(=O)O
Second: COc1cc(/C=N\Nc2ccc([N+](=O)[O-])cn2)ccc1OCC(=O)O
The inhibition of the first is lower: -1.38% for the first, 4.37% for the second.

Going from `O=S(=O)(NCCc1ccc(F)cc1)c1cccc2cccnc12` to `C=CCn1c(COc2ccc(F)cc2)nnc1SCC(=O)Nc1cccc(S(N)(=O)=O)c1`, the inhibition rises from -0.53% to 1.1%.

First: O=C1C2C3C=CC(C3)C2C(=O)N1c1ccc(-c2nc3ccccc3c(=O)o2)cc1 (centres undefined)
Second: Cc1cc(OC(=O)c2ccccc2Cl)ccc1N1C(=O)CCC1=O
The inhibition of the first is lower: -7% for the first, -6.74% for the second.

Going from `COc1ccc(C(=O)Nc2ccc(-n3nncc3C(C)(C)C)cc2)cc1` to `COc1ccc(NC(=O)c2ccccc2CC[N+](=O)[O-])cc1`, the inhibition rises from -0.36% to 13.1%.

First: COc1cc(C(=O)OCc2ccc([N+](=O)[O-])cc2)cc(OC)c1OC
Second: COc1cc(OC)c(C(=O)Nc2ccc(N(C)C)cc2)cc1OC
The inhibition of the first is lower: -8.98% for the first, 3.39% for the second.

Compared with `COC(=O)Cc1ccc(Oc2ncc(C(F)(F)F)cc2Cl)cc1`, `Cc1cc(Cl)ccc1OCCCC(=O)NCc1ccncc1` is higher in inhibition: -7.25% for the first, -0.52% for the second.

First: C/C(=N\NC(=O)NC1CCCCC1)c1ccc(OC(F)F)cc1OC(F)F
Second: CC/C(=N\NC(=S)NC(C)C)c1ccc(OC(F)F)cc1
The inhibition of the first is higher: 46.4% for the first, 16.9% for the second.

First: CCN(CC)CCOC(=O)c1ccc(NC(=O)CNC(=O)c2ccccc2)cc1
Second: Cc1ccc(S(=O)(=O)N(C)CC(=O)OCC(=O)N2CC(=O)Nc3ccccc32)cc1
The inhibition of the first is lower: -0.48% for the first, 0.63% for the second.

Going from `CCOC(=O)c1ccccc1NC(=S)N1CCC(C(N)=O)CC1` to `CCOc1ncccc1C(=O)OCC(=O)NC1CC1`, the inhibition rises from 4.08% to 4.89%.

First: COc1cccc(-n2c(=O)c3c(C)c(C(=O)N(C)C)sc3n(CC(=O)NCCc3ccc(OC)c(OC)c3)c2=O)c1
Second: Cc1ccc(-n2c(=O)c(C#N)cc3c(=O)n4ccccc4nc32)cc1C
The inhibition of the first is lower: 2.17% for the first, 2.63% for the second.

First: O=C(Nc1ccccc1F)c1ccccc1-c1ccccc1
Second: c1ccc(-c2ccccc2OCCN2CCCCC2)cc1
The inhibition of the first is lower: -3.5% for the first, 8.2% for the second.

Compared with `O=C(NCc1ccccc1Cl)C1CCN(S(=O)(=O)N2CCOCC2)CC1`, `O=C(NCCc1ccccc1)C1CCN(S(=O)(=O)c2ccc(Br)s2)CC1` is higher in inhibition: -5.43% for the first, -1.73% for the second.

First: Cc1csc(NC(=O)CSc2ccc(-c3ccc(F)cc3)nn2)n1
Second: NC(=O)Cc1nc2scc(-c3ccc(Cl)cc3)c2c(=O)[nH]1
The inhibition of the first is higher: 7.99% for the first, 5.26% for the second.

First: NNC(=O)C1CC(O)CN1S(=O)(=O)c1ccc(Cl)cc1 (centres undefined)
Second: CC1CCN(S(=O)(=O)c2ccc(S(=O)(=O)NCc3cccnc3)cc2)CC1
The inhibition of the first is higher: 4% for the first, -2.4% for the second.

Compared with `O=C(NCc1ccccc1)C1CCCN(c2nc3ccsc3c(=O)s2)C1` (centres undefined), `Cc1ccccc1NC(=O)CNc1ccccc1N1CCCCC1` is higher in inhibition: -5.75% for the first, 21.9% for the second.

First: Cn1c(=O)c2c(nc(SCC(=O)Nc3ccccc3N3CCCCC3)n2C)n(C)c1=O
Second: CC1CCCN(Cc2nc3c(c(=O)n(C)c(=O)n3C)n2CC(=O)c2ccccc2)C1 (centres undefined)
The inhibition of the first is higher: 31% for the first, 22.4% for the second.

First: CN(c1ccccc1)S(=O)(=O)c1ccc(Cl)c(C(=O)OCC(=O)N2CCOCC2)c1
Second: O=C(CN(c1cccc(Cl)c1)S(=O)(=O)c1ccccc1)NN=C1CCCC1
The inhibition of the first is lower: 1.28% for the first, 12.4% for the second.

Going from `COC(=O)c1nc2ccccc2s1` to `CCC(=O)NC(=Nc1nc2ccccc2s1)NC(=O)CC`, the inhibition rises from -8.95% to 8.31%.

Compared with `CN(C)CCOc1ccc(Cl)cc1C(C)(C)C`, `CC(C)(C)C(=O)/C(C#N)=C/c1ccc(O)cc1` is lower in inhibition: 6.15% for the first, -4.15% for the second.

Compared with `CN1CCN(CCCCOc2ccccc2-c2ccccc2)CC1`, `COc1cccc(CC(=O)N2CCCC(CCC(=O)N3CCN(c4ccccn4)CC3)C2)c1` (centres undefined) is lower in inhibition: 44.5% for the first, 8.58% for the second.

Going from `COC(=O)[C@H](Cc1ccccc1)NC(=O)N1CC(C)OC(C)C1` (some centres undefined) to `CCCS(=O)(=O)N1CCC(CCOc2ccccc2)(C(=O)OCC)CC1`, the inhibition falls from 15.6% to -1.49%.

First: CS(=O)(=O)N(CC(=O)NC1CCCC1)Cc1ccc(F)cc1
Second: O=C(NC1CCCCC1)C1CCCN(S(=O)(=O)c2ccc(Br)s2)C1 (centres undefined)
The inhibition of the first is lower: -5.9% for the first, 12.5% for the second.

Compared with `Cc1cccn2c(=O)c3cc(C#N)c(=NC(=O)c4cccnc4)n(CC4CCCO4)c3nc12` (centres undefined), `Cc1ccc(C2CCN(C(=S)Nc3cccc(Cl)c3)C2)cc1` (centres undefined) is lower in inhibition: 16.8% for the first, 0.88% for the second.

Compared with `CN1C(=O)/C(=C\c2ccc(-c3ccccc3)o2)SC1=S`, `CCOc1ccc(/C=N/Nc2nncc(-c3ccccc3)n2)cc1OC` is higher in inhibition: -6.51% for the first, -2.97% for the second.

Compared with `COc1ccccc1NC(=O)COC(=O)Cc1ccc(S(=O)(=O)N2CCCCC2)s1`, `CCN(C(=O)COC(=O)c1cc(S(=O)(=O)N2CCc3ccccc32)ccc1OC)C1CCS(=O)(=O)C1` (centres undefined) is lower in inhibition: 6.48% for the first, -4.24% for the second.

First: O=C(NC1CCCCC1)n1c(=O)oc2cc(S(=O)(=O)N3CCCCC3)ccc21
Second: CCOc1ccc2nc(C(=O)N3CCCC(C)C3)sc2c1 (centres undefined)
The inhibition of the first is lower: 2.93% for the first, 41.6% for the second.

Compared with `Cc1ccccc1-n1nc(SCC(=O)O)sc1=S`, `Cc1[nH]c2ccccc2c1/C=C(/C#N)C(=O)NC(C)C` is higher in inhibition: -4.01% for the first, 16.4% for the second.

Going from `C1CC1Cc1noc(CN2CCN(CC3CC3)CC2)n1` to `O=c1[nH]c(CN2CCOCC2)nc2cc(Cl)ccc12`, the inhibition falls from 15.8% to -9.96%.

Going from `N/C(=N\OC(=O)c1ccc2c(c1)OCO2)c1ccc(Br)cc1` to `Cc1ccc(NC(=O)c2cc([N+](=O)[O-])ccc2Cl)c(O)c1`, the inhibition rises from 1.57% to 15.1%.

Going from `CCCC1CCC(=NNC(=S)NCCc2ccccc2)CC1` (centres undefined) to `Cc1ccc(NC(=S)N/N=C2/CCCc3c(C)cc(C)cc32)cc1`, the inhibition rises from -9.55% to -7.12%.

For `CC(C)C(=O)Nc1cccc(NC(=O)c2ccc([N+](=O)[O-])cc2Cl)c1`, the inhibition was 6.59%.

For `COc1ccc(CSc2nc(N3CCOCC3)c3c(c2C#N)CC(C)(C)OC3)cc1`, the inhibition was 66.8% (active).
For `Cc1cccc2cc(CN(Cc3cccs3)C(c3nnnn3C3CCCC3)C(C)C)c(=O)[nH]c12` (centres undefined), the inhibition was 90.3% (active).
In the case of `Cc1cccc2cc(CN(Cc3ccc4c(c3)OCO4)Cc3nnnn3C3CCCC3)c(=O)[nH]c12`, the inhibition is reported as 71.8% (active).
In the case of `COc1cc(/C=N/O)ccc1OCc1ccc([N+](=O)[O-])cc1`, the inhibition is reported as 51.5% (active).
In the case of `COc1cc(OC)c(C(=O)Nc2ccccc2-c2ccccc2)cc1OC`, the inhibition is reported as 82.5% (active).
With `CC(C)n1c(SCC(=O)Nc2ccccc2N2CCCCC2)nc2c1c(=O)n(C)c(=O)n2C` the inhibition was 58.5% (active).
With `CC(C)CC(=O)N/C(N)=N/c1nc2ccccc2s1` the inhibition was 95.3% (active).
With `CC(C)(C)NCCCOc1ccc(Cl)cc1C(C)(C)C` the inhibition was 100% (active).
For `CC1CCCN(CCOCCOc2ccccc2-c2ccccc2)C1` (centres undefined), the inhibition was 98.6% (active).
For `CC1CN(CCCOc2ccccc2-c2ccccc2)CC(C)O1` (centres undefined), the inhibition was 88.7% (active).
With `Cc1cccn2c(=O)c3cc(C#N)c(=O)n(CCCN4CCOCC4)c3nc12` the inhibition was 95.7% (active).
With `O=C(Cc1ccc(S(=O)(=O)N2CCCC2)s1)NC1CCCCCC1` the inhibition was 93.5% (active).
In the case of `O=C(Cc1ccc(S(=O)(=O)N2CCOCC2)s1)NCCC(c1ccccc1)c1ccccc1`, the inhibition is reported as 98.1% (active).
In the case of `CC(C)NC(=O)/C(C#N)=C\c1ccc(N(C)C)c(Br)c1`, the inhibition is reported as 64.6% (active).
For `CCOc1ccc2nc(/N=C/c3nc(-c4ccccc4)oc3O)sc2c1`, the inhibition was 54.2% (active).
In the case of `CCCCNC(=S)N/N=C1\CCCCc2ccccc21`, the inhibition is reported as 97.5% (active).
In the case of `CN(C)c1ccc(Nc2c3c4c(cccc4n(C)c2=O)C(=O)c2ccccc2-3)cc1`, the inhibition is reported as 59% (active).
In the case of `O=c1[nH]c(CCl)nc2cc(-c3ccc(Cl)cc3)sc12`, the inhibition is reported as 96.9% (active).
In the case of `CCC(C)C(=O)Nc1cc([N+](=O)[O-])ccc1Cl` (centres undefined), the inhibition is reported as 72.6% (active).
